According to PubChem BioAssay AID1159580 (chemical genetic matrix, 2015):
Where “and” joins values, the source holds several entries; their conditions need not be identical. Equal values may be shown once. The campaign covered roughly 5,500 compounds. About 2,000 (36%) were called active. Another 18% or so got no clear call; they are omitted. Rule as the data show it: active = normalized growth mostly below about 0.91 (no sharp cut-off); inconclusive = no clear call, values can overlap the other calls; inactive = mostly above about 0.92. This is one part of the list.

Experiment: chemical genetic growth profiling, strain panel (AID 1159580);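 also: tested at 20 µM; growth read once vehicle control cultures reached saturation at 30 °C; 1 = growth at the plate median or of vehicle wells; lower values mean less growth of the strain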
Conditions: S. cerevisiae deletion strains, growth OD

Measured: normalized growth

C[N+](C)(C)CC(O)CC(=O)O (stereo unspecified)
inactive: locus YAL013W, strain DEP1, active compounds read low 1.02 | locus YAL021C, strain ccr4, active compounds read low 1.01 | locus YAL026C, strain drs2, active compounds read low 0.982 | locus YAL030W, strain snc1, active compounds read low 0.982 | locus YBL061C, strain skt5, active compounds read low 0.977 | locus YBR009C, strain hhf1, active compounds read low 1 | locus YBR021W, strain FUR4, active compounds read low 0.992 | locus YBR023C, strain chs3, active compounds read low 0.985 | locus YBR171W, strain sec66, active compounds read low 0.981 | locus YBR229C, strain ROT2, active compounds read low 1 | locus YBR231C, strain swc5, active compounds read low 0.974 | locus YBR279W, strain paf1, active compounds read low 0.998 | locus YCL011C, strain gbp2, active compounds read low 0.978 | locus YCL016C, strain dcc1, active compounds read low 0.96 | locus YCL029C, strain bik1, active compounds read low 1 | locus YCL069W, strain vba3, active compounds read low 0.981 | locus YCR088W, strain abp1, active compounds read low 0.986 | locus YDL005C, strain med2, active compounds read low 0.98 | locus YDL035C, strain GPR1, active compounds read low 1.02 | locus YDL040C, strain nat1, active compounds read low 0.982 | locus YDL074C, strain BRE1, active compounds read low 1.01 | locus YDL101C, strain DUN1, active compounds read low 1 | locus YDL134C, strain PPH21, active compounds read low 1.01 | locus YDL185W, strain tfp1, active compounds read low 0.996 | locus YDL192W, strain arf1, active compounds read low 0.997 | locus YDR001C, strain nth1, active compounds read low 0.975 | locus YDR069C, strain doa4, active compounds read low 1.01 | locus YDR101C, strain arx1, active compounds read low 0.983 | locus YDR137W, strain rgp1, active compounds read low 0.972 | locus YDR150W, strain NUM1, active compounds read low 1.01 | locus YDR159W, strain sac3, active compounds read low 1.02 | locus YDR162C, strain NBP2, active compounds read low 1 | locus YDR195W, strain ref2 0.96 | locus YDR297W, strain sur2, active compounds read low 0.998 | locus YDR318W, strain mcm21, active compounds read low 0.999 | locus YDR334W, strain swr1, active compounds read low 0.969 | locus YDR335W, strain msn5, active compounds read low 0.971 | locus YDR388W, active compounds read low 1.01 | locus YDR392W, strain spt3, active compounds read low 0.973 | locus YDR502C, strain sam2, active compounds read low 1.02 | locus YEL003W, strain gim4, active compounds read low 0.986 | locus YEL037C, strain rad23, active compounds read low 0.969 | locus YEL061C, strain CIN8 (second series), active compounds read low 0.981 | locus YEL061C, strain CIN8, active compounds read low 1 | locus YER015W, strain faa2, active compounds read low 0.977 | locus YER016W, strain bim1, active compounds read low 0.965 | locus YER110C, active compounds read low 0.991 | locus YER111C, strain swi4, active compounds read low 0.96 | locus YER155C, strain BEM2 (second series), active compounds read low 0.965 | locus YER155C, strain BEM2, active compounds read low 0.995 | locus YER167W, strain BCK2, active compounds read low 0.995 | locus YFR010W, strain ubp6, active compounds read low 1 | locus YGL078C, strain dbp3, active compounds read low 1 | locus YGL086W, strain mad1, active compounds read low 0.998 | locus YGL167C, strain pmr1, active compounds read low 0.98 | locus YGL173C, strain kem1, active compounds read low 0.968 | locus YGL227W, strain vid30, active compounds read low 0.985 | locus YGL240W, strain doc1, active compounds read low 0.998 | locus YGL248W, strain PDE1, active compounds read low 1 | locus YGL253W, strain hxk2, active compounds read low 0.957 | locus YGR078C, strain PAC10, active compounds read low 1 | locus YGR135W, strain pre9, active compounds read low 0.994 | locus YGR229C, strain SMI1, active compounds read low 1.02 | locus YGR252W, strain gcn5, active compounds read low 1 | locus YHR013C, strain ard1, active compounds read low 0.95 | locus YHR027C, strain rpn1, active compounds read low 0.984 | locus YHR030C, strain SLT2, active compounds read low 1 and 0.979 | locus YHR079C, strain IRE1 (second series), active compounds read low 0.999 | locus YHR079C, strain IRE1, active compounds read low 0.976 | locus YHR094C, strain hxt1, active compounds read low 0.996 | locus YHR129C, strain ARP1, active compounds read low 0.999 | locus YHR142W, strain chs7, active compounds read low 0.968 | locus YHR200W, strain rpn10, active compounds read low 1 | locus YIL066C, strain RNR3, active compounds read low 1.02 | locus YIL073C, strain SPO22, active compounds read low 1.04 | locus YIL125W, strain kgd1, active compounds read low 1 | locus YIR030C, strain dcg1, active compounds read low 0.998 | locus YJL092W, strain hpr5, active compounds read low 0.984 | locus YJL095W, strain BCK1 (second series), active compounds read low 0.974 | locus YJL095W, strain BCK1, active compounds read low 1 and 0.989 | locus YJL115W, strain asf1, active compounds read low 0.977 | locus YJL129C, strain trk1, active compounds read low 0.983 | locus YJL134W, strain LCB3, active compounds read low 1 | locus YJL154C, strain vps35, active compounds read low 0.975 | locus YJL164C, strain tpk1, active compounds read low 0.989 | locus YJL166W, strain qcr8, active compounds read low 1.02 | locus YJL168C, strain set2, active compounds read low 0.997 | locus YJL187C, strain SWE1 (second series), active compounds read low 1.01 | locus YJR043C, strain POL32, active compounds read low 1 | locus YJR066W, strain TOR1, active compounds read low 0.929 | locus YJR075W, strain HOC1, active compounds read low 1.01
